Assay outcomes deposited in PubChem BioAssay by The Scripps Research Institute Molecular Screening Center.
HTR5A inv ctr = inverse agonist of human HTR5A in OPRM1-OPRD1 counter-screen; P47898; HTR5A cell line, luminescence, inverse agonism; inhibition, % at 9.3 µM; 0.083% of 340,000 active; in the data active = inhibition mostly above about 23%, no sharp cut-off; inactive = mostly below about 18%
Target sequence (P47898 whole entry, looked up): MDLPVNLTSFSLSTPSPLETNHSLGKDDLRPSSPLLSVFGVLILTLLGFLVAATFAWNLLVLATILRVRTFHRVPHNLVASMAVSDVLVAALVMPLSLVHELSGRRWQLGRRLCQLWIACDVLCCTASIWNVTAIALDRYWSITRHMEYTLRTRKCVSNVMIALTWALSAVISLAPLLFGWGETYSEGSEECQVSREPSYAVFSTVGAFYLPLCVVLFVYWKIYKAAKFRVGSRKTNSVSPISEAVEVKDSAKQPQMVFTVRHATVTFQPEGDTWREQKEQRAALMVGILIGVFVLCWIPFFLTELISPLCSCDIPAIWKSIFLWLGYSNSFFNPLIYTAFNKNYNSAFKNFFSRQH
HTR5A ag = counter-screen for OPRM1-OPRD1 agonists: human HTR5A agonism; P47898; HTR5A agonist assay, luminescence, cell-based; activation, % at 9.3 µM; 0.61% of 340,000 active; AID 504692; in the data active = activation mostly above about 9.5%, no sharp cut-off; inactive = mostly below about 7.6%
MOR-DOR ag-1 = agonists of human mu-delta opioid receptor heterodimerization | activation, % at 9.3 µM | AID 504326 | cells, OPRM1-OPRD1 heterodimerization, luminescence | P35372+P41143 | 0.3% of 340,000 active
OPRM1-OPRD1 inv = inverse agonists of human mu-delta opioid receptor heterodimerization | AID 504357 | 0.21% of 340,000 active | inhibition, % at 9.3 µM | cell-based MOR-DOR heterodimer luminescence, inverse agonism; in the data active = inhibition above about 22%, passing the limit was not always enough
MOR-DOR ag-2 = opioid heterodimer agonism, HTR5A counter-screen | 13% of 800 active | shares compounds with HTR5A ag | activation, % at 9.3 µM | U2OS counter-screen cells, complementation luminescence, 3 h
HTR5A ag confirm = HTR5A (human) agonism, confirmation. shares compounds with HTR5A ag. HTR5A agonist cell assay, luminescence. activation, % at 9.3 µM. 17% of 800 active; in the data active = activation above about 17%
Hits are given with their value; - = inactive; . = no result shown; ! = not active in a repeat. Rows were chosen to be rich in hits. Some 1.1% of all compounds tested hit in one or more screens of this group. Cut-off read from the data, not from the text of the source, unless noted: active = activation above about 18%; inactive = the rest.

SMILES | HTR5A inv ctr | HTR5A ag | MOR-DOR ag-1 | OPRM1-OPRD1 inv | MOR-DOR ag-2 | HTR5A ag confirm
O=C(NCCNC(=O)c1ccccc1Br)c1cccnc1 | - | - | - | - | . | .
Cc1ccc(OCCn2c(CCNC(=O)C(C)C)nc3ccccc32)cc1 | - | 19.7 | - | - | - | -
NS(=O)(=O)c1ccc(CCNC(=O)c2cc([N+](=O)[O-])ccc2N2CCCCC2)cc1 | - | - | - | - | . | .
COc1ccc(-c2nn(-c3ccccc3)cc2/C=C/C(=O)N(C)CC(=O)Nc2cccc(F)c2)cc1OC | - | 15 | - | - | - | -
CC(C)(C)CC(=O)Nc1nnc(SCC(=O)N2CCCCC2)s1 | - | - | - | - | . | .
O=C(CCC(=O)c1ccccc1)NCCc1c[nH]c2ccccc12 | - | 93.5 | - | - | - | 89.1
COc1cc(NC(=O)COc2ccccc2Cl)ccc1NC(=O)c1cccs1 | - | - | - | - | . | .
Cc1ccccc1C(=NCCCN(C)C)c1ccccc1C | - | - | - | - | . | .
COc1ccc(CC(=O)Nc2ccc(/C(C)=N\NC(=O)c3ccc(Br)o3)cc2)cc1 | - | - | - | - | . | .
Cc1cc(C)nc(SCC(=O)N/N=C\c2sccc2C)n1 | - | 22 | - | - | - | 22
O=C(O/N=C(\c1ccccc1)c1ccccn1)c1cccc2ccccc12 | - | 39.2 | - | - | 133.2 | -
Cc1c(C(=O)N2CCN(S(=O)(=O)c3ccccc3)CC2)oc2ccc(Br)cc12 | - | - | - | - | . | .
Cc1ccc(C(=O)c2coc3c2C(=O)C(=O)c2ccccc2-3)cc1 | - | 18.7 | - | - | - | -
CCCC(c1nnnn1Cc1cccs1)N1CCN(C)CC1 (stereo not given) | - | - | - | - | . | .
CCOc1ccc(NC(=O)c2cc(=O)[nH]c3ccccc23)cc1 | - | 15.8 | - | - | 21.4 | -
COc1ccc(Nc2nnc(Cc3ccccc3)c(=O)[nH]2)c(OC)c1 | - | 17 | - | - | - | -
CCc1ccc(Nc2nnc(SCC(=O)NC(=O)c3cccn3C)s2)cc1 | - | 15 | - | - | - | -
Cc1ccc(S(=O)(=O)Nc2ccc3nc(C)sc3c2)cc1 | - | - | - | - | . | .
COc1cc(/C=C2\SC(=O)N(CCN)C2=O)ccc1OS(=O)(=O)c1cc(C)ccc1C | - | 22 | - | - | 19 | -
CCCOn1nnnc1-c1ccccc1 | - | 20 | - | - | 535 | -
COc1ccc(C(=O)CCC(=O)NCCc2c[nH]c3ccccc23)cc1 | - | 44.3 | - | - | - | 42.1
COc1ccc(OCC(=O)Nc2cccc(OC)c2)cc1 | - | - | - | - | . | .
O=C(c1ccc(Cn2c(=S)[nH]c3ccccc3c2=O)cc1)N1CCN(c2ccccn2)CC1 | - | 16 | - | - | - | -
CC(Sc1nnc2ccccn12)C(=O)Nc1ccc2c(c1)OCO2 (stereo not given) | - | - | - | - | . | .
CCc1ccc(CNC(=O)c2ccc3nc(C4CCCCC4)oc3c2)nc1 | - | - | - | - | . | .
SMILES | HTR5A inv ctr | HTR5A ag | MOR-DOR ag-1 | OPRM1-OPRD1 inv | MOR-DOR ag-2 | HTR5A ag confirm
O=S(=O)(NCc1ccc2c(c1)OCO2)c1ccc(F)c(F)c1 | - | 14.9 | - | - | - | -
CCCc1nnc(NC(=S)Nc2ccccc2)s1 | - | - | - | - | . | .
Cc1c(N=C/C=C2\N(C)c3ccccc3C2(C)C)c(=O)n(-c2ccccc2)n1C | - | 48.4 | - | - | - | 31.9
CCn1c(N2CCN(C(=O)NC3CCCCC3)CC2)nc2ccccc21 | - | 24 | - | - | - | -
CCCCN1CC(COC)Oc2cccc(F)c2S1(=O)=O (stereo not given) | - | - | - | - | . | .
CS(=O)(=O)Nc1ccc(C2=NN(S(C)(=O)=O)C(c3ccc4c(c3)OCO4)C2)cc1 (stereo not given) | - | - | - | - | . | .
COc1ccccc1N1CCN(C(=O)c2cccc(C(=O)N3CCN(c4ccccc4OC)CC3)c2)CC1 | - | 15 | - | - | - | -
O=C(CCN1C(=O)c2ccccc2C1=O)OCN1C(=O)c2ccccc2C1=O | - | - | - | - | . | .
Cc1cccc(-c2nnc(SC(C)C(=O)N3CCOCC3)o2)c1 (stereo not given) | - | - | - | - | . | .
CCOc1ccc2nc(NC(=O)Nc3ccccc3)sc2c1 | - | 20.4 | - | - | - | -
COc1ccccc1CN(C)C(=O)CN1CCN(C(=O)c2cccs2)CC1 | - | 15 | - | - | - | 32
Cc1c(N=C/C=C2/N(C)c3ccccc3C2(C)C)c(=O)n(-c2ccccc2)n1C | - | 21.9 | - | - | - | 29.3!
O=C(N/N=C/c1cc([N+](=O)[O-])ccc1Cl)c1cc(-c2ccccc2)nc2ccccc12 | - | 16 | - | - | - | -
CCCCN(CCCC)S(=O)(=O)c1ccc2[nH]c(=O)[nH]c2c1 | - | - | - | - | . | .
CCCOc1ccc(NC(=O)c2cc3cc(C)ccc3[nH]2)cc1 | - | - | - | - | . | .
Cc1ccc(-c2nc(NC(=O)c3nn(C)cc3[N+](=O)[O-])sc2C)cc1C | - | 17.5 | - | - | 23.5 | -
COc1ccccc1N(Cc1cc(=O)[nH]c2ccccc12)C(=O)c1ccc([N+](=O)[O-])cc1 | - | - | - | - | . | .
CCC(=O)OCC(=O)N=c1sccn1Cc1ccccc1Cl | - | - | - | - | . | .
CC(C)c1c(C(=O)N/N=C/c2ccc(OCc3ccccc3)cc2)nnn1-c1nonc1N | - | 22 | - | - | 41 | -
C#CCOCCOCCOCCNc1nc(N2CCN(C(=O)CCCCCCCCCCNC(=O)[C@H](CO)n3cc(CCCSC)nn3)CC2)nc(N2CCN(C(=O)CCCCCCCCCCNC(=O)[C@H](CO)n3cc(CCCSC)nn3)CC2)n1 | - | - | - | - | . | .
CN1CCN(S(=O)(=O)c2ccc(NC(=O)Nc3cccc(Cl)c3)cc2)CC1 | - | 17 | - | - | - | -
CN(CC(=O)Nc1cccc(F)c1)C(=O)CC1CCCCC1 | - | - | - | - | . | .
COc1cc(/C=C2\N=C3CCCCCN3C2=O)ccc1O | - | - | - | - | . | .
Cc1cc(C)c(S(=O)(=O)N2CCN(C(=O)CCn3nc(C)c(C)c3C)CC2)c(C)c1 | - | 16.4 | - | - | - | -
Cc1ccnc(OC(C(=O)O)C(OCc2ccccc2)(c2ccc(F)cc2)c2ccc(F)cc2)n1 (stereo not given) | - | - | - | - | . | .
SMILES | HTR5A inv ctr | HTR5A ag | MOR-DOR ag-1 | OPRM1-OPRD1 inv | MOR-DOR ag-2 | HTR5A ag confirm
COc1ccc2[nH]c3c(c2c1)CCN1C(=O)C(CC(=O)NC(C)(C)C)C[C@H](C(=O)N(C(C)C)C(C)C)[C@@]31C (stereo not given in full) | - | - | - | - | . | .
O=C(COc1ccc2ccccc2c1)Nc1ccc(Br)cc1C(=O)O | - | - | - | - | . | .
COc1ccc(C(CNC(=O)C(C)Oc2ccc(Br)cc2)N2CCCCC2)cc1 (stereo not given) | - | - | - | - | . | .
CCOC(=O)C1(Cc2ccccc2)CCN(Cc2cc(OC)c3c(c2)OCO3)CC1 | - | - | - | - | . | .
COCCn1c(SCC(=O)Nc2ccc(S(=O)(=O)N(C)C)cc2)nc2ccccc21 | - | - | - | - | . | .
Cc1cccc2cc(CNCC3CCCO3)c(Cl)nc12 (stereo not given) | - | 15 | - | - | - | -
CC1Cc2ccccc2N1C(=O)COC(=O)c1c2c(nc3ccccc13)CCCCC2 (stereo not given) | - | 22 | - | - | - | -
COc1cccc(NC(=S)N2CCCN(Cc3ccc(F)cc3)C2)c1 | - | 33 | - | - | - | 26
CCCn1c(=O)n(C)c(=O)c2c(SCC(=O)Nc3cc(C)on3)nc(C(C)(C)C)nc21 | - | - | - | - | . | .
COc1cccc(NC(=O)COc2ccc(S(=O)(=O)NC(C)C)cc2)c1 | - | 15 | - | - | - | -
